Assay outcomes: PubChem BioAssay, National Center for Advancing Translational Sciences (NCATS)
Rows were chosen to be rich in hits. Some 6% of all compounds tested hit in one or more screens of this group.
DRD3 agonist: qHTS of D3 Dopamine Receptor Agonist: qHTS; max activation, %; D(3) dopamine receptor (Homo sapiens), P35462; actives 0.58% (n = 410,000); AID 652048, 2013; D3R DiscoveRx beta-arrestin cells, luminescence, 90 min; in the data active = max activation above about 30%
Target sequence (P35462 whole entry, looked up): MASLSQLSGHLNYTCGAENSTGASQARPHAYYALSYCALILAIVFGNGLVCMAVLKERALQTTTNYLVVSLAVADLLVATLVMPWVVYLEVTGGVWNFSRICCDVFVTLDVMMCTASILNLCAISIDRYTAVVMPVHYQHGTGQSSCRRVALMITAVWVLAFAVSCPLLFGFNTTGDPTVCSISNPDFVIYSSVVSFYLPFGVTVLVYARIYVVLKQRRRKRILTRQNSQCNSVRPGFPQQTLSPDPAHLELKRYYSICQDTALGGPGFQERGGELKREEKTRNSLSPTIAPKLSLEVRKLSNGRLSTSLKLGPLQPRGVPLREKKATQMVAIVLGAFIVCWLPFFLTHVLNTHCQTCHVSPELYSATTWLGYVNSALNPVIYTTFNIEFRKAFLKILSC
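Cells at 1500/well, incubated overnight, then treated with pinned compounds (dopamine as control) for 90 min at 37 degrees C. DiscoveRx reagent added for 30 - 60 minutes at room temperature; luminescence read.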
D1 antag: Antagonist of Human D 1 Dopamine Receptor: qHTS; actives 3.2% (n = 360,000); activity change, negative = inhibition, % at 10 µM; HEK293 TREx D1 cells, calcium flux, dopamine EC80; hits give low values; AID 504652, 2011; in the data active = activity change below about -30%
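Allosteric or orthosteric antagonism assessed as attenuation of the calcium response to EC80 dopamine, added 180 s after compound, in induced HEK293 Trex D1 cells loaded with no-wash calcium dye.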
DRD3 antagonist: qHTS of D3 Dopamine Receptor Antagonist: qHTS. max response, negative = inhibition, %. actives 2.5% (n = 360,000). D(3) dopamine receptor (Homo sapiens), P35462. D3R cells, DiscoveRx beta-arrestin luminescence, antagonist mode; hits give low values. AID 652054, 2013; in the data active = max response below about -50%; inconclusive = no clear call, values can overlap the other calls
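Cells expressing the human receptor were seeded at 1500 cells/well, incubated overnight at 37 degrees C in 5% CO2, then exposed to library compounds with dopamine controls for 90 minutes at 37 degrees C before luminescent detection.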
D1 agonist: Allosteric Agonists of the Human D1 Dopamine Receptor: qHTS | D(1A) dopamine receptor (Homo sapiens), P21728 | HEK293 T-REx D1 cells, calcium flux, agonist mode | activation, % at 2 µM | actives 1% (n = 360,000) | AID 504660, 2011; in the data active = activation above about 30%
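Agonism was scored from calcium flux recorded over 180 s (1 read/s) after pintool compound addition, following a 10-cycle baseline. Cells were inducible force-coupled HEK293 TREx D1, plated overnight at 30 C and loaded with no-wash calcium dye.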
D1 potentiator: Potentiators of Human D1 Dopamine Receptor: qHTS. potentiation, % at 10 µM. HEK293 TREx D1 cells, calcium flux, dopamine EC20 potentiation. D(1A) dopamine receptor (Homo sapiens), P21728. AID 504651, 2011. actives 0.036% (n = 360,000); in the data active = potentiation above about 30%
Of the large screens only hits and unclear results are named; the others gave an inactive call.

CCOC(=O)C1=C(O)/C(=C/c2cc(OC)c(OC)c(OC)c2)N=C1C	D1 antag -38.1
Cc1ccc(C)c(N2CCN(C(=O)Cn3c(-c4cccs4)cc4ccccc43)CC2)c1	none (no result: DRD3 antagonist)
CCOc1ccc(CCNC(=O)CN2C(=O)COc3ccc(S(=O)(=O)N4CCOCC4)cc32)cc1	D1 antag -69
COC(=O)c1sccc1NC(=O)Nc1cccc([N+](=O)[O-])c1	D1 antag -38
Clc1ccccc1/C=N/N1CCN(Cc2ccccc2)CC1	none
Cc1nonc1C(=O)N/N=C/c1cccc(O)c1	D1 antag -42.7
O=C(NCc1cccnc1)c1ccc(CN2CCc3ccccc3C2)cc1	DRD3 antagonist -75
Cc1ccc(NC2=C(C(=O)c3ccccc3)N(C)S(=O)(=O)c3ccccc32)cc1	DRD3 antagonist -60
CCN(CC)c1ccc(S(=O)(=O)Nc2cc(Cl)ccc2Cl)cc1NC(=S)NC(=O)C1CCCC1	D1 antag -32
O=C(CN1CCN(C2CCCCC2)CC1)c1ccc2cc[nH]c2c1	D1 antag -36.0, DRD3 antagonist inconclusive
COc1ccc(NC(=O)Nc2ccc3c(c2)N(C)C(=O)CS3)cc1OC	none
COC(=O)c1c(C(=O)OC)c2c(-c3ccccc3)cc3cccc1n32	DRD3 agonist 34 (no result: D1 antag, D1 agonist, D1 potentiator)
Cc1cc(C)cc(NC(=O)CN2CCN(c3ccccn3)CC2)c1	none
O=C(N/N=C/c1ccc(O)cc1O)C1CC1	DRD3 antagonist -92 (no result: D1 antag, D1 agonist, D1 potentiator)
CCCS(=O)(=O)c1nc(S(=O)(=O)c2ccc(C)cc2)c(NCCCN2CCOCC2)s1	D1 antag -31.6
O=C(N/N=C/c1cc([N+](=O)[O-])ccc1O)c1ccc2c(c1)OCCO2	DRD3 antagonist -64
O=C(/C=C/c1cccc([N+](=O)[O-])c1)Nc1cccc(NC(=O)c2cccs2)c1	D1 antag -46
CCOC(=O)C1=C(O)/C(=C\c2ccc(OC)c(OC)c2)N=C1C	none
CCCOC(=O)c1ccc(NC(=O)/C=C/c2cccs2)cc1	D1 antag -43
O=C1C=CC(=O)N1Cc1ccccn1	none (no result: D1 antag, D1 agonist, D1 potentiator)
Cc1[nH]c2ccc(C(=O)N3CCN(c4cccc(Cl)c4)CC3)cc2c1C	none
CN(C)CCn1c(C(=O)Nc2ccccc2)cc2ccccc21	D1 antag -43
CCN(CC)CC(O)COc1ccccc1C(=O)CCc1ccccc1 (stereo not given)	none
COc1ccc(NC(=O)c2cc(S(=O)(=O)N3CCOCC3)cn2C)cc1Cl	none
CCN1CCOC(=O)C1CC(=O)Nc1ccc(Br)cc1 (stereo not given)	none (no result: DRD3 antagonist)
CCC(NC(=O)c1cccc(Cn2cc([N+](=O)[O-])cn2)c1)c1ccc(C(C)C)cc1 (stereo not given)	DRD3 antagonist -53 (no result: D1 antag)
CCOCCCNC(=O)CCc1nnc2ccc(N3CCCCC3)nn12	D1 antag -31
CSc1ccccc1NC(=O)C1=COCCO1	none
CCN(CC)CC(=O)NCC1(c2ccccc2)CCCC1	none
Cc1ccc(NC(=S)N(CCCN2CCN(C)CC2)Cc2cccs2)cc1	none
CCCCCCCC(=O)CC[C@@H]1[C@@H](C/C=C\CCCC(=O)OC(C)C)[C@@H](O)C[C@H]1O	none (no result: D1 antag, DRD3 antagonist, D1 agonist, D1 potentiator)
COc1ccc(-c2cc(-c3ccccc3)nc(N3CCCC3)n2)cc1OC	DRD3 agonist 41
CCN(CC)S(=O)(=O)c1ccc(NC(=O)CN(c2ccccc2)S(=O)(=O)N(C)C)cc1	none (no result: DRD3 antagonist)
CCOC(=O)CN(C(=O)CSc1nnc2c(n1)[nH]c1ccc(F)cc12)c1ccccc1	DRD3 antagonist -60
Cc1ccc(C)c(OCC(O)CN2CCc3ccccc3C2)c1C (stereo not given)	DRD3 antagonist -115.1
CC(=O)Nc1sc2c(c1CN1CCCC1)CCCC2	none
Cc1cc(NC(=O)c2ccc3c(c2)OCO3)ccc1NC(=O)c1ccccc1	none
COc1cc(/C=C2\SC(=S)N(NC(=O)c3cccnc3)C2=O)ccc1O	none
O=C(NCc1ccc2c(c1)OCO2)c1ccccc1	none
Cc1nn(-c2ccccc2)c(Cl)c1C(=O)NCC1CCCO1 (stereo not given)	none
O=C(Nc1ccc(S(=O)(=O)N2CCOCC2)cc1)c1ccc(CN2CCc3ccccc3C2)cc1	DRD3 antagonist -54
COC(=O)N/N=C/c1ccccc1	DRD3 agonist 42
COc1ccc(CCN2C(=O)/C(=C\c3ccco3)SC2=S)cc1OC	DRD3 agonist 59
CN1/C(=C\C(=S)NC(=O)c2ccc([N+](=O)[O-])cc2)C(C)(C)c2ccccc21	none
Cc1ccc(NC(=O)CSc2nc(-c3cccs3)nc3cc(=O)[nH]n23)cc1C	none (no result: DRD3 antagonist)
Cc1csc(=O)n1CCC(=O)OCC(=O)NCc1ccccc1	none (no result: D1 antag, D1 agonist, D1 potentiator)
Cc1ccc(C(=O)CC(=O)c2ccc(C)cc2O)cc1	DRD3 antagonist -77
COc1ccc(C)cc1NC(=O)COC(=O)Cc1ccc(-c2ccccc2)cc1	D1 antag -36
O=C(NCC1CCCCC1)c1cc(Br)ccc1Cl	D1 antag -32
COc1ccc(S(=O)(=O)N2CCN(c3ccccc3OC)CC2)cc1OC	none
O=C(CSc1ncccn1)NCc1cccc(Cl)c1	none
COc1ccc(C(=O)N2CCN(C3CCCCC3)CC2)c(OC)c1	DRD3 antagonist -86
Cc1ccc2c(c1)N(CCC(=O)NCc1ccccn1)C(=O)CO2	DRD3 antagonist -64
Cc1ccc(S(=O)(=O)N(C)C)cc1NC(=O)COC(=O)CCC1CCCCC1	D1 antag -39
Cc1ccc2c(c1)C1CN(C)CCC1N2C(=O)Nc1ccc(Cl)cc1 (stereo not given)	D1 antag -73, D1 agonist 36
CC1(C)CC(=O)C2=C(C1)O[C@@]1(CCCCN3C(=O)c4ccccc4C3=O)Cc3cc(C#N)ccc3C2O1	none (no result: DRD3 agonist, DRD3 antagonist)
N#C/C(=C\c1ccc(Sc2ccccc2)o1)c1nc2ccccc2[nH]1	none
COc1ccc(NC(=O)COC(=O)COc2cccc3c2OC(C)(C)C3)cc1	none
CCCC(=O)Nc1cc2nn(-c3ccc(OC)cc3)nc2cc1C	DRD3 agonist 43 (no result: DRD3 antagonist)
COc1cc(C2C(C#N)=C(C)NC3=C2C(=O)c2ccccc23)cc(OC)c1OC (stereo not given)	D1 antag -52.9
